Source: PubChem
PRMT1 inh = PRMT1 methyltransferase inhibitors, primary screen, biochemical, fluorescence polarization | inhibition, % at 2.79 µM | recombinant PRMT1, activity-based probe fluorescence polarization | hit rate 1.3% among 370,000 | AID 652257, 2013 | Protein arginine N-methyltransferase 1 (Homo sapiens), Q99873;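 active means inhibition above about 21% made by adding two undisclosed values, limit read from the data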
Rtt109 HAT inh = inhibitors of C. albicans Rtt109/Vps75 HAT, primary screen, biochemical, ThioGlo CoA-SH fluorescence, plate reader; Histone acetyltransferase RTT109 (Candida albicans (strain SC5314 / ATCC MYA-2876)), …; purified Rtt109/Vps75, 4 h; inhibition, % at 34.9 µM; hit rate 0.16% among 330,000;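 active means inhibition of at least 50% in every replicate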
LANA-H2B inh = blockers of LANA interaction with H2A/H2B – biochemical, FP readout, HTS, primary screen. inhibition, % (concentration not given with the values). cell-free LANA-H2A/H2B peptide, fluorescence polarization. hit rate 0.6% among 320,000. Protein LANA1 (Human herpesvirus 8 type P (isolate GK18)), Q9QR71; in the data active means inhibition mostly above about 10%, no sharp cut-off; inactive means mostly below about 6.7%
rCAG binder = binders of r(CAG) RNA repeats, primary screen, biochemical, fluorescence; inhibition, % at 3 µM; r(CAG) RNA repeat, TO-PRO-1 dye displacement fluorescence; hit rate 1.3% among 370,000; AID 651821, 2012;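 active means inhibition above the plate cutoff, the mean of all test compounds on that plate plus 3 SD, cut at about 35% in these data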;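 further: 0% = DMSO alone and 100% = 100 µM mitoxantrone as full dye displacement; higher means more dye released from RNA so lower well fluorescence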
ALR inh = inhibitors of human ALR sulfhydryl oxidase, primary screen, biochemical, H2O2 detection, HRP-luminol luminescence, single point; inhibition, % (concentration not given with the values); FAD-linked sulfhydryl oxidase ALR (Homo sapiens), P55789; hit rate 3.8% among 290,000; AID 485317, 2010; purified ALR, DTT oxidation;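 active means mean replicate inhibition above about 79%, with every replicate also reaching it, limit read from the data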
ABHD5-PLIN5 inh = ABHD5-PLIN5 interaction inhibitors, primary screen, cell lysate, split luciferase complementation, luminescence; Perilipin-5 (Homo sapiens) + 1-acylglycerol-3-phosphate O-acyltransferase ABHD5 (Homo …; Split G. princeps luciferase complementation, 4 h; inhibition, % at 4 µM; hit rate 0.78% among 360,000;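 active means inhibition above the mean inhibition across every tested compound plus 3 SD, cut at about 22% in these data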;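 further: 0% = DMSO only wells and the 100% control is not disclosed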
Target sequence (Q00G26 whole entry, looked up): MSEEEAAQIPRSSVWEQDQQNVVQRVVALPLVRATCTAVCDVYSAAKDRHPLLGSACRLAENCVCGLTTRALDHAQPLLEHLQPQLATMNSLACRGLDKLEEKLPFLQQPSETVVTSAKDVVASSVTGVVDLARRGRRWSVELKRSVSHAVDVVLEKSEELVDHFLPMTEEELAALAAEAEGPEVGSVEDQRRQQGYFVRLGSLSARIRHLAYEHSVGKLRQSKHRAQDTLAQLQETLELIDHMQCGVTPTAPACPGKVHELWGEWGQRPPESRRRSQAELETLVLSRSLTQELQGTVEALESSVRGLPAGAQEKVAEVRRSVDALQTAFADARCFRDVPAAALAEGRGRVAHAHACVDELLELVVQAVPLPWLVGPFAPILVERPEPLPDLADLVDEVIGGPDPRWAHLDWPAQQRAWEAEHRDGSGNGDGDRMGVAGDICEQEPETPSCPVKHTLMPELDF
Target sequence (Q8WTS1 whole entry, looked up): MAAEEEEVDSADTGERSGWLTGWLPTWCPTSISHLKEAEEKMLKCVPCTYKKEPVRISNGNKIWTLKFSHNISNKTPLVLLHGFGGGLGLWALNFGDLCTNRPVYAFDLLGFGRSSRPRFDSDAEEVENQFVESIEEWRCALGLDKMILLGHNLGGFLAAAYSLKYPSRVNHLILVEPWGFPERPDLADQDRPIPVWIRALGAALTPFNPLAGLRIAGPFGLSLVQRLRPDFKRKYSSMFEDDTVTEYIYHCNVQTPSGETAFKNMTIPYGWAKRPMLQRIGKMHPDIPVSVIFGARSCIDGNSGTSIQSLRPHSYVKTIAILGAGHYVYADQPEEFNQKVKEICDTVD
rCAG bind conf = small molecules binding CAG repeat RNA – biochemical, fluorescence, confirmation. AID 652065, 2013. inhibition, % at 3 µM. shares compounds with rCAG binder. r(CAG) RNA repeat, TO-PRO-1 dye displacement fluorescence. hit rate 70% among 4,300;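 active means inhibition above a per-plate cutoff, the mean inhibition of sample wells plus 3 SD, cut at about 35% in these data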;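 further: loss of TO-PRO-1 fluorescence as compound displaces dye from 1x1 AA loop RNA; 0% = DMSO only wells and 100% = 100 µM mitoxantrone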
dCAG dye counter = displacement of TO-PRO-1 from CAG DNA duplex, counter-screen for rCAG RNA repeat binder project, biochemical, fluorescence, TO-PRO-1 dye, d(CAG) DNA oligo; inhibition, % at 3 µM; d(CAG) DNA oligo TO-PRO-1 dye displacement; hit rate 94% among 4,300; shares compounds with rCAG binder; AID 652068, 2013;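 active means inhibition above its plate's cutoff, the mean test-well inhibition plus 3 SD, cut at about 4.8% in these data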;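 further: 0% = DNA dye mix with DMSO and 100% = 100 µM mitoxantrone; hits displace the dye from DNA and so lower well fluorescence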
PRMT1 inh conf = PRMT1 methyltransferase inhibitors, confirmation, biochemical, fluorescence polarization, triplicate; hit rate 42% among 3,300; shares compounds with PRMT1 inh; recombinant His-PRMT1, activity-based probe fluorescence polarization; inhibition, % at 2.79 µM;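 active means mean inhibition across replicates above the hit cutoff derived for the earlier primary screen, cut at about 22% in these data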
Numbers without * were called inactive; nt = not tested or not shown. This is a sample that favours compounds with a hit; in the whole collection about 5.9% have one here.

SMILES | PRMT1 inh | Rtt109 HAT inh | LANA-H2B inh | rCAG binder | ALR inh | ABHD5-PLIN5 inh | rCAG bind conf | dCAG dye counter | PRMT1 inh conf
O=C1NS(=O)c2cc([N+](=O)[O-])cc([N+](=O)[O-])c21 (stereo not drawn) | 38* | -14 | 0 | -3 | -52 | -16 | nt | nt | 27*
COc1ccc(/C=C2/C(=O)N(Cc3ccco3)C(=O)N(C(C)C)C2=O)cc1 | 5 | 2 | 2 | 60* | 15 | 0 | 77* | 41* | nt
C=CC1CN2CCC1CC2C(O)c1ccnc2ccccc12 (stereo not drawn) | -1 | -2 | nt | 0 | nt | 2 | nt | nt | nt
O=c1c2ccccc2nc(-c2cccs2)n1-c1ccccc1 | -1 | 1 | 4 | -2 | -8 | 6 | nt | nt | nt
CCC1C=CC=CC[C@H](C)[C@@H](O)[C@](C)(O)C(=O)[C@@H](C)[C@H](O)[C@@H](C)C(=O)[C@H](C)[C@@H](O)[C@H](C)C=CC(=O)OC2[C@@H](C)C(CC1)OC1(CC[C@@H](C)C(C[C@H](C)O)O1)[C@@H]2C (stereo partly drawn) | nt | nt | -3 | nt | nt | nt | nt | nt | nt
C=CCN1C(=O)NC(=O)/C(=C/c2cnc(SC)nc2)C1=O | 18 | 1 | 8 | 9 | 18 | 0 | nt | nt | nt
CO[C@H]([C@H](C)/C=C/N(C)C=O)[C@@H](C)C(=O)CC[C@H](C)[C@H](O)[C@H](C)[C@H]1OC(=O)/C=C/C(C)=C/[C@H](O)[C@H](OC)C[C@@H]2C=CC[C@@H](C[C@H](OC)[C@@H](CO)[C@@H](OC)C[C@@H](OC)[C@@H]1C)O2 | -2 | nt | nt | nt | nt | nt | nt | nt | nt
O=C1NC(=O)N(CCC2=CCCCC2)C(=O)/C1=C\c1cccs1 | 31* | 3 | 4 | 42* | 71 | -31 | 6 | 3 | 18
COc1ccc(N2C(=O)NC(=O)/C(=C\c3ccc([N+](=O)[O-])s3)C2=O)cc1 | 39* | -3 | -1 | 76* | 7 | -2 | 54* | 21* | 50*
O=C(CN1C(=O)CN=C(c2ccccc2)c2cc(Cl)ccc21)NC1CCCCC1 | 3 | nt | nt | 6 | nt | nt | nt | nt | nt
CC1(CCO)C(=O)NC(=S)NC1=O | -6 | 7 | nt | 1 | nt | 8 | nt | nt | nt
O=[N+]([O-])c1cc(S(=O)(=O)c2ccc(O)c([N+](=O)[O-])c2)ccc1O | 13 | -2 | 3 | 38* | -4 | 5 | 22 | 7.7* | nt
N#Cc1ccc(NC(=S)N2Cc3ccc(Br)cc3-n3nncc3C2)cc1 | -1 | nt | nt | 7 | nt | nt | nt | nt | nt
CN1C(=O)CCS(=O)(=O)C1c1ccc(Cl)cc1 (stereo not drawn) | -2 | nt | nt | 0 | nt | nt | nt | nt | nt
Cn1cccc1/C=C1\C(=O)NC(=O)N(Cc2ccccc2Cl)C1=O | 8 | 4 | nt | 46* | nt | -3 | 10 | 4 | nt
CN1C(=O)/C(=C/c2cccn2-c2ccc3ccccc3c2)C(=O)NC1=S | 44* | -1 | 1 | 63* | -13 | 7 | 22 | 16* | nt
COc1cc2c(cc1OC)C1C(=O)c3ccc4c(c3OC1CO2)CC(C(C)C)O4 (stereo not drawn) | 2 | 5 | nt | 4 | nt | 17 | nt | nt | nt
Cn1c(O)c(C(c2ccncc2)c2c(O)n(C)c(=S)n(C)c2=O)c(=O)n(C)c1=S | 38* | 4 | 0 | 11 | 4 | 14 | nt | nt | 1
O=C1CC(=O)N(Cc2ccccc2)C(=O)N1Cc1ccccc1 | -4 | -2 | nt | 46* | nt | 0 | 9 | 6.3* | nt
Cc1cccc(OCCn2cccc2/C=C2/C(=O)NC(=O)N(Cc3ccco3)C2=O)c1 | 10 | nt | 0 | 35* | 14 | 12 | 11 | 7.7* | nt
CC(C)N1C(=O)/C(=C/C=C/c2ccco2)C(=O)N(Cc2ccco2)C1=O | 29* | 1 | -2 | 45* | 98* | 20 | 22 | 11* | 16
COc1ccc2[nH]cc(CCN=C(N)N)c2c1 | -3 | 8 | -10 | -2 | 11 | 7 | nt | nt | nt
O=C(NCCN1CCC2(CC1)C(=O)NCN2c1ccccc1)c1ccc(F)cc1F | 1 | nt | nt | 1 | nt | nt | nt | nt | nt
CCN1C(=O)C(=C/C=C/c2ccco2)C(=O)N(CC)C1=S | 27* | 28 | -8 | 56* | 8 | 5 | 49* | 17* | 34*
O=P(NS(=O)(=O)c1ccc(Cl)cc1)(Oc1ccccc1)Oc1ccccc1 | 0 | -7 | -3 | 62* | 6 | 8 | 59* | 19* | nt
SMILES | PRMT1 inh | Rtt109 HAT inh | LANA-H2B inh | rCAG binder | ALR inh | ABHD5-PLIN5 inh | rCAG bind conf | dCAG dye counter | PRMT1 inh conf
O=C1NC(=O)N(c2cccc(Cl)c2)C(=O)/C1=C\c1ccc(Sc2nc3ccccc3[nH]2)o1 | 33* | 13 | 1 | 72* | 69 | 1 | 50* | 22* | 42*
O=C1NC(=S)N(c2ccccc2)C(=O)/C1=C/c1ccco1 | 55* | -1 | 5 | 89* | 99* | -3 | 90* | 63* | 74*
CCOC(=O)[C@]12Cc3cc(OC)ccc3[C@H]1N(Cc1ccccc1)C(=O)c1ccccc12 | -1 | 5 | nt | -2 | nt | -10 | nt | nt | nt
O=c1c([N+](=O)[O-])cn(O)cc1[N+](=O)[O-] | -1 | -3 | nt | 2 | nt | -1 | nt | nt | nt
Cc1ccc(N2Cc3ccccc3-n3nncc3C2)cc1 | -2 | nt | nt | 2 | nt | nt | nt | nt | nt
O=P(NS(=O)(=O)c1ccccc1)(Oc1ccccc1)Oc1ccccc1 | -1 | 1 | -4 | 30 | 1 | -9 | nt | nt | nt
O=C1NC(=O)N(Cc2ccco2)C(=O)/C1=C\c1cccn1CCOc1ccc(Cl)cc1 | 19 | 21 | 1 | 35* | 53 | 2 | 11 | 7.6* | nt
NC(=O)C1CCN(/C=C2\C(=O)NC(=O)N(Cc3ccco3)C2=O)CC1 | 1 | 2 | -6 | -1 | 1 | 3 | nt | nt | nt
COc1ccc(N2C(=O)NC(=O)/C(=C/c3ccc([N+](=O)[O-])s3)C2=O)cc1 | 19 | nt | 3 | 69* | 40 | 0 | 50* | 21* | nt
CC(=O)c1ccc2c(c1)C1C(Cl)C(Sc3ccccc3[N+](=O)[O-])CC1C(C(=O)O)N2 (stereo not drawn) | 49* | -1 | 3 | 87* | 95* | -1 | 95* | 73* | 23*
